Source: PubChem BioAssay AID1745847 (National Center for Advancing Translational Sciences (NCATS), 2022)
About 670 (32%) of roughly 2,100 compounds were called active. Not shown: some 50% with an inconclusive outcome. The call rests on the fitted dose curve; in most records, active means well fitted inhibition curve with a large enough effect; inconclusive means small, poorly fitted or top-dose-only effect; inactive means no such curve, though single readings can be large or run the other way. The list shows a part of the results.
On the % scale 0 is the no-effect control and ±100 the full control effect; potency means the concentration at half of the fitted maximal effect.

Assay: CMV-Luciferase Counterscreen for Inhibitors of ATXN expression; further: nearly all actives have a fitted effect of over 55% in size
Conditions: HEK-293 CMV-luciferase reporter, luminescence, 24 h; series mostly up to 57.5 µM
In the case of `Cc1ccc(Sc2nnc(Cc3ccccc3)c3ccccc23)cc1`, the Potency is reported as “inactive”. With `COc1ccc(CC(N)c2csc(NC(=O)c3cccc(OC(F)(F)F)c3)n2)cc1` (centres undefined) the Potency was 28.2 µM (active). For `CN(C)CCNC(=O)c1cccc(-c2cnc3c(NC=O)cc(/C=C/c4ccccc4)cn23)c1`, the Potency was “inactive”. For `CCN(CC)S(=O)(=O)c1ccc(N/N=C/c2ccc(O)cc2O)nc1`, the Potency was 1.26 µM (active). With `Cn1c(=O)c(C#N)c(-c2ccc(F)cc2)c2cc(C(=O)c3cc(Cl)cc(Cl)c3O)cnc21` the Potency was 3.55 µM (active). In the case of `O=C(N/N=C\c1cc(Cl)ccc1O)c1ccc(S(=O)(=O)N2CCCCC2)cc1`, the Potency is reported as 0.316 µM (active). With `CCCCN1C(=O)/C(=C2/Sc3ccccc3N2C)S/C1=N\c1ncn[nH]1` the Potency was “inactive”. For `O=C(N/N=C/c1ccc(O)cc1O)c1ccc(NC(=O)C2CCCCC2)cc1`, the Potency was 12.6 µM (active). In the case of `CCc1cc[n+](C2=C([O-])c3ccccc3C(=O)/C2=N\S(=O)(=O)c2cccs2)cc1`, the Potency is reported as 20 µM (active). For `C=CCOc1ccc(CNc2ccc3[nH]c(=O)[nH]c3c2)cc1OC`, the Potency was “inactive”. In the case of `O=C(O)COc1ccc2oc3ccccc3c2c1`, the activity change, negative = inhibition is reported as -24.7% [at 11.4 µM] (inactive). With `Cc1nc2ncnn2c(N2CCN(c3cccc(C(F)(F)F)c3)CC2)c1C` the Potency was 2.51 µM (active). In the case of `O=C(NN=Cc1c(O)ccc2ccccc12)c1ccc2c(c1)OCO2`, the Potency is reported as 2.24 µM (active). For `CCc1c(C)nc2ncnn2c1N1CCC(C(=O)Nc2ccc(C)cc2)CC1`, the Potency was 12.6 µM (active). For `O=C(NCc1ccco1)/C(=C/c1cccc(C(F)(F)F)c1)c1nc2ccccc2[nH]1`, the activity change, negative = inhibition was -12% [at 11.4 µM] (inactive). For `CCN(CC)c1nc(-c2ccccn2)nc(-c2ccccc2)c1C#N`, the Potency was 7.08 µM (active). With `CC1CCN(Cc2c(C(=O)N/N=C/c3ccccc3O)nnn2-c2nonc2N)CC1` the Potency was 1.58 µM (active). In the case of `CC(C)[C@@H]1CC[C@@H](C)C[C@H]1OC(=O)C[n+]1cc(-c2ccc(Cl)cc2)n2c1CCCCC2`, the Potency is reported as 14.1 µM (active). In the case of `COc1ccccc1NCC(=O)N/N=C/c1c(O)ccc2ccccc12`, the Potency is reported as 3.16 µM (active). For `O=C(CN1C(=O)c2ccccc2S1(=O)=O)c1ccc(O)c(O)c1`, the Potency was 0.794 µM (active). For `CN1OC[C@@H]2CN[C@H](c3ccc(-c4cc5ccccc5o4)cc3)C[C@@H]21`, the Potency was 0.0794 µM (active). With `Cc1cc2oc3ccc(NCCC4CCCN4C)cc3c(=O)c2cc1C` (centres undefined) the Potency was “inactive”. For `O=C(N/N=C/c1cc(Cl)ccc1O)c1cccnc1`, the Potency was 0.631 µM (active). For `CC(NC1=CC(=O)c2cccnc2C1=O)C(O)c1ccccc1` (centres undefined), the Potency was 15.8 µM (active). In the case of `NS(=O)(=O)c1ccc(N2N=C(c3ccccc3)CC2c2cccc(Br)c2)cc1` (centres undefined), the Potency is reported as 17.8 µM (active). For `COc1ccc(OC)c(C(=O)/C=C/c2ccccc2C(F)(F)F)c1`, the activity change, negative = inhibition was -8.72% [at 11.4 µM] (inactive). With `COCCCn1c(-c2ccc(S(=O)(=O)N3CCOCC3)cc2)csc1=Nc1ccccc1` the Potency was 3.98 µM (active). With `N#Cc1nc(COc2ccc(-c3ccccc3)cc2)oc1NCc1cccnc1` the Potency was 3.55 µM (active). For `Cc1nc2ccc(NC(=O)c3cccc(S(=O)(=O)N(C)c4ccccc4)c3)cc2s1`, the Potency was 3.55 µM (active). For `Cc1ccc(CN2CCC(c3cc(-c4ccc(Cl)cc4)n[nH]3)CC2)cc1`, the Potency was 22.4 µM (active). With `CCCc1nc(NC2CCCCC2)c(C#N)c2c1COC(C)(C)C2` the activity change, negative = inhibition was -15.4% [at 11.4 µM] (inactive). With `Clc1ccccc1C(c1ccccc1)(c1ccccc1)n1ccnc1` the Potency was 3.16 µM (active). In the case of `Cc1cc(C2=NNC(=NC3CC3)SC2)c(C)n1-c1ccccc1F`, the Potency is reported as 0.631 µM (active). For `Oc1c(Cl)cc(Cl)cc1/C=N/Nc1ncc(Br)cn1`, the Potency was 2 µM (active). In the case of `O=C(Nc1nc(-c2ccc(S(=O)(=O)N3CCOCC3)cc2)cs1)c1ccccc1`, the Potency is reported as 1.12 µM (active). With `COc1cc(Nc2ncc3c(n2)CCN(C(=O)Nc2ccc(C(C)C)cc2)C3)cc(OC)c1OC` the activity change, negative = inhibition was -3.4% [at 11.4 µM] (inactive). With `CCOc1ccc(OCC)c(NC(=O)Nc2ccc3c(c2)N(C)C(=O)CS3)c1` the Potency was 22.4 µM (active). With `C/C(=N\Nc1cc(N2CCOCC2)nc(C)n1)c1cccc([N+](=O)[O-])c1` the activity change, negative = inhibition was -9.23% [at 11.4 µM] (inactive). In the case of `COc1cc2nc(CN(C)Cc3ccc(SC)cc3)[nH]c(=O)c2cc1OC`, the Potency is reported as “inactive”. For `Oc1c(C(Nc2ccccn2)c2cccnc2)cc(Cl)c2cccnc12` (centres undefined), the Potency was 12.6 µM (active). In the case of `Cn1nnnc1Sc1ncnc2scc(-c3ccc[nH]3)c12`, the Potency is reported as 20 µM (active). With `Cc1ccc2[nH]c(=O)c(CN(CCCN(C)C)C(=O)Nc3cccc(Cl)c3)cc2c1` the Potency was “inactive”. With `CN(C)C(=O)c1cccc(-c2cnc3c(NC=O)cc(-c4ccc(F)cc4)cn23)c1` the activity change, negative = inhibition was 49.3% [at 11.4 µM] (inactive). For `O=C(Nc1ccc(Oc2ccc(NC(=O)Nc3ccc([N+](=O)[O-])cc3)cc2)cc1)Nc1ccc([N+](=O)[O-])cc1`, the Potency was 2.82 µM (active). With `CCCCN(C(=O)c1cccc2c(=O)c(C)c(-c3ccccc3)oc12)c1ccccc1` the Potency was 12.6 µM (active). In the case of `Cc1cccc(OCCCC(=O)Nc2nccs2)c1`, the activity change, negative = inhibition is reported as 249% [at 11.4 µM] (inactive). In the case of `O=C(N/N=C/c1cc(Br)ccc1O)C(c1ccncc1)N1CCOCC1` (centres undefined), the Potency is reported as 10 µM (active). For `CCCCn1c(=N)n(CCOc2ccc(C)cc2)c2ccccc21`, the Potency was 10 µM (active). With `O=C(N/N=C/c1c(O)n(Cc2ccccc2)c(=O)c2ccccc12)c1cccnc1` the Potency was 12.6 µM (active). For `Cc1cc(SCC(=O)NN)c2cc(Br)ccc2n1`, the Potency was “inactive”. For `COC(=O)c1ccc(N2CCOCC2)c(NC(=O)Nc2cccc(OC)c2)c1`, the activity change, negative = inhibition was 2.86% [at 11.4 µM] (inactive). In the case of `COc1cc(CNCc2ccncc2)cc(Br)c1OCc1ccccc1F`, the Potency is reported as 2 µM (active). In the case of `C=CCNc1oc(-c2ccc(Cl)cc2)nc1C#N`, the Potency is reported as “inactive”. In the case of `Cc1ccc(Cc2cnc(NC(=O)/C(C#N)=C/c3ccc(-c4cccc([N+](=O)[O-])c4)o3)s2)cc1`, the Potency is reported as “inactive”. For `O=C(NCC1CC1)c1ccc2c(c1)S(=O)(=O)c1cc(Cl)ccc1C2=O`, the activity change, negative = inhibition was -10.6% [at 11.4 µM] (inactive). For `CCCNC(=O)c1ccc2c(=O)c(O)c(-c3cccc(Br)c3)[nH]c2c1`, the Potency was 20 µM (active). For `OC(c1cc(-c2cccc(Cl)c2)nc2ccccc12)C1CCCCN1` (centres undefined), the Potency was 22.4 µM (active). In the case of `Cc1ccccc1C(=O)N1CCN(c2ccc(NC(=O)c3ccco3)cc2Cl)CC1`, the Potency is reported as 12.6 µM (active). In the case of `O=S(=O)(c1ccc2c(c1)OCCO2)N1CCC(c2nc3ccc(Cl)cc3[nH]2)CC1`, the Potency is reported as 3.98 µM (active). With `COc1ccc(Cc2nnc(N/N=C/c3ccc(O)cc3)[nH]c2=O)cc1OC` the Potency was 0.891 µM (active). With `O=C(Nc1nc(NC(=O)c2ccco2)n(-c2ccccc2)n1)c1ccccc1` the Potency was 6.31 µM (active). With `CCN(CC)c1ccc(/C=N/NC(=O)c2cccc(S(=O)(=O)N3CCOCC3)c2)c(O)c1` the Potency was 0.891 µM (active). In the case of `O=C(O)CSc1cc(NS(=O)(=O)c2ccc(Cl)cc2)c2ccccc2c1O`, the Potency is reported as 28.2 µM (active). In the case of `Oc1c(CN2CCCCC2)ccc2cccnc12`, the Potency is reported as 12.6 µM (active). For `NC(=Nc1nc(-c2ccccn2)cc2ccccc12)c1ccccn1`, the Potency was 0.0398 µM (active). With `COc1cccc(C(=O)c2sc(NC(C)C)nc2N)c1` the activity change, negative = inhibition was 267% [at 11.4 µM] (inactive). In the case of `N#Cc1c(N)n(C2OC(CO)C(O)C2O)c2ncnc(N)c12` (centres undefined), the Potency is reported as “inactive”. With `CN(C)CCNc1ccc(CO)c2sc3ccc(O)cc3c(=O)c12` the Potency was 0.631 µM (active). With `CC(=O)N(C1=C(Cl)C(=O)c2ccccc2C1=O)C1CCCCC1` the Potency was 12.6 µM (active). With `O=C(Nc1c(Cl)cccc1Cl)Oc1cccc2cccnc12` the Potency was 10 µM (active). In the case of `COc1cc(C=CC(=O)c2ccccc2)cc(OC)c1OC`, the Potency is reported as “inactive”. With `NCCCCCc1nnc(SCc2ccccc2Cl)o1` the activity change, negative = inhibition was -36.5% [at 11.4 µM] (inactive). For `CC(C)(C)c1ccc(Oc2ccc(N)cc2)cc1`, the Potency was 3.98 µM (active). In the case of `CN(C)CCNC(=O)c1cccc(-c2cnc3c(NC=O)cc(-c4cccc(C(F)(F)F)c4)cn23)c1`, the Potency is reported as 22.4 µM (active). In the case of `Cc1nc(N2CCN(c3ccccn3)CC2)c2c(C)c(C(=O)N3CCN(c4ccc(F)cc4)CC3)sc2n1`, the Potency is reported as 14.1 µM (active). For `CC1(C(=O)Nc2cnc3ccccc3c2)CCN1C(=O)c1ccccc1CCc1ccccc1` (centres undefined), the Potency was 28.2 µM (active). With `CC(=O)NC(c1ccco1)c1cc(Cl)c2cccnc2c1O` (centres undefined) the Potency was 7.94 µM (active). For `COc1ccc2oc(/C=C/N(C)C)c(C(=O)c3ccc(Cl)cc3)c2c1`, the Potency was 12.6 µM (active). In the case of `O=C1Nc2c(Br)cc(Br)c3cccc1c23`, the Potency is reported as “inactive”. With `CC(C)(CO)NCc1c(OCc2ccc(Cl)cc2)ccc2ccccc12` the Potency was “inactive”. For `CN(C)CCCN(C(=O)c1ccc(S(=O)(=O)N2CCCCCC2)cc1)c1nc2ccc(Br)cc2s1`, the activity change, negative = inhibition was -16.1% [at 11.4 µM] (inactive). In the case of `Cc1ccc(C(C)C)c(OCc2ccc(C(=O)N/N=C/c3cccc(O)c3O)cc2)c1`, the Potency is reported as 2.82 µM (active). With `COC(=O)[C@H]1C[C@H](OC(=O)NC2CC2)[C@@]2(O)CN(S(=O)(=O)c3ccc(C)cc3)CC2[C@H]1C(=O)OC` (some centres undefined) the activity change, negative = inhibition was 4.52% [at 11.4 µM] (inactive). With `N=c1c2c(n(Cc3cccc(Cl)c3)c3c1CCC3)CCCC2` the Potency was 3.16 µM (active).
